Bioassay records: PubChem BioAssay, Broad Institute
CDK5 p35 inh – blocks human CDK5/p35 kinase activity; Recombinant CDK5/p35, ADP-Glo luminescence, 60 min; Q00535+Q15078; AID 488839; 0.01% of 330,000 active; inhibition, % at 10 µM;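 active means highest replicate inhibition of at least 50% and at least 75% of replicates reaching 50%; inconclusive means only one of the two criteria met; inactive means both criteria failed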
SIRT5 inh – sirtuin-5 (human) deacylase inhibition | Q9NXA8 | Purified SirT5, succinyl-peptide AMC, trypsin-coupled fluorescence | inhibition, % at 15 µM | 1.1% of 330,000 active | AID 652115; in the data active means inhibition above about 15%; inconclusive means no clear call, values can overlap the other calls
Target sequence (Q9NXA8 whole entry, looked up): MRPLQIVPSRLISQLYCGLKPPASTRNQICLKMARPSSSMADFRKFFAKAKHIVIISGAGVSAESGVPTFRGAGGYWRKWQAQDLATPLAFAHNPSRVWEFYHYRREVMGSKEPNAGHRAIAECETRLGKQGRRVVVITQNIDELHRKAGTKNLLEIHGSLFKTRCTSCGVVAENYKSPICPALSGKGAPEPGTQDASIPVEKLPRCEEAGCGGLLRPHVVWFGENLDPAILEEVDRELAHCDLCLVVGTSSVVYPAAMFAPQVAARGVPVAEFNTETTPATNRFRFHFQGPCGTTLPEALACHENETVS
PvdQ inh – P. aeruginosa PvdQ acylase inhibition. 0.063% of 340,000 active. AID 488965. purified PvdQ acylase, fluorescence plate reader. inhibition, % at 10 µM; in the data active means inhibition above about 30%, passing the limit was not always enough; inconclusive means no clear call, values can overlap the other calls
PglD DTNB – blocks C. jejuni PglD acetyltransferase activity; inhibition, % at 12.5 µM; 0.098% of 360,000 active; purified PglD enzyme, DTNB colorimetric CoA detection; in the data active means inhibition above about 16%, passing the limit was not always enough; inconclusive means no clear call, values can overlap the other calls
FGF22 binding – FGF22 (human) thermal shift binding. recombinant FGF22 thermal shift, SYPRO orange fluorescence; percent of sucrose octasulfate shift, DMSO zero. Q9HCT0. 1.5% of 340,000 active. activity (Tm shift, normalised), % at 9.99 µM;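 active means mean Tm shift, scaled 0 neutral to 100 positive control, at about 1.3% or above, every replicate too, limit read from the data; inconclusive means no clear call, values can overlap the other calls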
dFosB activator – mouse delta FosB homodimer activation; P13346; purified delta FosB, TAMRA-CDK5 oligo fluorescence polarization; percent of positive-control signal above neutral wells; activation, % at 25 µM; 0.99% of 340,000 active;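 active means mean activation above about 17%, with every replicate also reaching it, limit read from the data, passing the limit was not always enough; inconclusive means only one of the two conditions met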
Target sequence (P13346 whole entry, looked up): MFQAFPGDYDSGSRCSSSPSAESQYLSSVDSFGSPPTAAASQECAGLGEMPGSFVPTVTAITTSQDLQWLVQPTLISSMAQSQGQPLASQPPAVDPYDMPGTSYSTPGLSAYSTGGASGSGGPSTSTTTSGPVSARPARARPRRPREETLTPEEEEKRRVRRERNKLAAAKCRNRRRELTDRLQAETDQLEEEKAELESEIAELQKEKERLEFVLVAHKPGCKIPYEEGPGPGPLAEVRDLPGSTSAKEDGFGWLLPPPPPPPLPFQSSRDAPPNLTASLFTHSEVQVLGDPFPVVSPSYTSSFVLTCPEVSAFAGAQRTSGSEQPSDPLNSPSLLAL
Numbers stand for hits; – = inactive; ? = inconclusive; · = no result given. Rows were chosen to be rich in hits. Some 2.8% of all compounds tested hit in one or more screens of this group.

SMILES | CDK5 p35 inh | SIRT5 inh | PvdQ inh | PglD DTNB | FGF22 binding | dFosB activator
O=C(NN=Cc1ccc2c(c1)OCO2)NN=Cc1ccc2c(c1)OCO2 | – | – | – | – | – | –
COc1ccc2c3c(n(C)c2c1)[C@H](CO)N(Cc1ccncc1)CC31CCN(C(=O)Cc2ccncc2)CC1 | · | · | · | · | – | ·
Cc1ccc(S(=O)(=O)N[C@@H]2CC[C@@H](CCn3cc(-c4cccc(F)c4)nn3)O[C@@H]2CO)cc1 | · | – | · | – | – | ·
COc1ccc(NC(=O)Nc2ccc3c(c2)C(=O)N([C@@H](C)CO)C[C@@H](C)[C@@H](CN(C)Cc2ccc(-c4ccccc4)cc2)O3)cc1 | · | 16.5 | · | – | – | ·
O=C1NC(=O)/C(=C/c2ccc(-c3cc(C(=O)O)ccc3Cl)o2)S1 | – | 25.8 | – | – | – | –
COc1ccccc1CN1CC[C@H]2[C@H](CO)Nc3ccc(C#Cc4ccccc4)cc3[C@H]21 | · | – | · | – | – | ·
CS(=O)(=O)N(CC(=O)Nc1ccc(S(=O)(=O)N2CCCC2)cc1)c1ccccc1F | – | · | – | – | · | –
Cc1cccc(N2CCN(C(=O)c3ccc4nccnc4c3)CC2C)c1 (configuration not stated) | – | · | – | – | 43 | –
Cc1cc(Nc2ccc3c(c2)OCCO3)c2ccccc2n1 | – | – | – | · | – | –
O=C(COC(=O)c1cccc(S(=O)(=O)Nc2ccc(F)cc2)c1)NCCN1C(=O)CSC1=O | – | 17 | – | – | – | –
COc1ccc(CN2CCCC(C(=O)c3cccc(OC(C)C)c3)C2)cc1Cn1cccn1 (configuration not stated) | – | – | 33 | – | – | –
CO[C@@H]1CN(C)C(=O)c2cc(NC(C)=O)ccc2OC[C@@H](C)N(CCC(F)(F)F)C[C@H]1C | · | – | · | – | – | ·
COc1ccc(S(=O)(=O)Nc2ccc3c(c2)C(=O)N([C@@H](C)CO)C[C@@H](C)[C@@H](CN(C)Cc2ccc(C(F)(F)F)cc2)OCCCC[C@H](C)O3)cc1 | · | – | · | – | – | ·
COC(=O)C(CC#Cc1ccc2c(c1)[C@]1(C(=O)N2)[C@H](c2ccc(OCCO)cc2)N2[C@H](c3ccccc3)[C@H](c3ccccc3)OC(=O)[C@H]2[C@@H]1C(=O)N1CCCCCCC1)C(=O)OC | · | – | · | – | – | ·
COC(=O)[C@@]12C[C@@H](CC(=O)NCc3ccccc3)C(=O)N(Cc3ccccc3)C1=CCC(C)(C)C2 | · | 36 | · | · | – | ·
O=C1NCCN(Cc2ccc(Cl)c(F)c2)C1CC(=O)N1CCCO1 (configuration not stated) | – | – | – | · | 43.2 | –
CCCN1C[C@H](C)[C@H](OC)CN(C)C(=O)c2ccc(NC(=O)Nc3cccc(F)c3)cc2OC[C@H]1C | · | – | · | · | – | ·
CN(C)c1nc(Cl)nc(N(C#N)CCOc2ccccc2)n1 | – | – | – | · | 43 | –
O=C1CCN(Cc2nc(-c3ccc(Cl)cc3)no2)CCN1 | – | – | – | – | 43 | –
CC(C)C[C@H](NC(=O)c1ccc(OC2CCN(C(=O)C3CC3)CC2)cc1)C(N)=O | – | – | – | · | · | –
COc1ccc(S(=O)(=O)Nc2ccc3c(c2)CC(=O)N([C@H](C)CO)C[C@@H](C)[C@@H](CN(C)Cc2ccc(C(F)(F)F)cc2)O3)cc1 | · | 21.8 | · | – | – | ·
O=C(Nc1ncc(S(=O)(=O)c2ccc([N+](=O)[O-])cc2)s1)c1ccccc1F | – | 21.6 | – | · | – | –
C[C@H]1CN([C@@H](C)CO)S(=O)(=O)c2ccc(/C=C/c3ccccc3)cc2O[C@H]1CN(C)C(=O)C1CC1 | · | 15 | · | – | – | ·
CN(C)CCNc1ccc(CO)c2sc3ccc(O)cc3c(=O)c12 | – | · | – | · | – | 38
O=C(C[C@@H]1C[C@@H]2c3cc(NC(=O)C4CCOCC4)ccc3O[C@@H]2[C@H](CO)O1)NCCN1CCCCC1 | · | – | · | – | – | ·
SMILES | CDK5 p35 inh | SIRT5 inh | PvdQ inh | PglD DTNB | FGF22 binding | dFosB activator
CC(C)CC#Cc1cnc2c(c1)C(=O)N([C@H](C)CO)C[C@H](C)[C@@H](CN(C)Cc1cncnc1)O2 | · | – | · | – | – | ·
CC(CCCC(C)(C)O)NC(=O)c1ccc(OC2CCN(C(=O)C3CC3)CC2)cc1 (configuration not stated) | – | – | – | – | 43 | –
C/C=C/c1ccc([C@H]2[C@@H](CN(C)C(=O)C3CC3)N(C(=O)CC)[C@H]2CO)cc1 | · | · | · | – | · | ·
CCn1cc(CN2CCc3c([nH]c4ccccc34)C2c2cccc(OC)c2OC)c(C)n1 (configuration not stated) | – | – | – | – | 44 | –
CCC(OC(=O)c1ccco1)C(=O)NCc1ccc(C)cc1 (configuration not stated) | – | · | – | – | · | –
O=C(Cn1cnc2ccccc2c1=O)Nc1ccc(S(=O)(=O)N2CCCC2)cc1 | – | 16 | – | · | – | –
COCC(=O)Nc1ccc2c(c1)C(=O)N(C)C[C@@H](OC)[C@@H](C)CN(Cc1cccnc1)[C@@H](C)CO2 | · | – | · | – | – | ·
COc1ccccc1/C=C/C(=O)NCC(=O)N/N=C/c1ccc2c(c1)OCO2 | – | – | – | · | – | –
COC1=C/C(=C/c2c(N)n3cc(C)sc3nc2=O)C=CC1=O | – | – | – | – | – | –
Nc1cc2c(cc1Br)-c1ccc(F)cc1C2O (configuration not stated) | – | · | – | – | – | –
COc1ccc(CC(=O)NNC(=O)c2ccccc2)cc1OC | – | – | – | – | – | –
CO[C@H]1CN(C)C(=O)c2cc(NC(C)=O)ccc2OC[C@@H](C)N(CCC(F)(F)F)C[C@H]1C | · | 16 | · | – | – | ·
O=C(NCC(=O)N1CCN(C(c2ccccc2)c2ccccc2)CC1)c1ccccc1Br | · | 20 | · | – | – | ·
CO[C@@H]1CN(C)C(=O)c2ccc(NC(C)=O)cc2OC[C@H](C)N(C(=O)Cc2ccccn2)C[C@@H]1C | · | – | · | – | – | ·
CC1=NN(c2ccccc2)C(=O)C1N=Nc1ccccc1 (configuration not stated) | – | – | – | · | – | –
CC(=O)c1cccc(S(=O)(=O)NCC(C)(C)N2CCOCC2)c1 | – | 15.6 | – | – | – | –
CCN(CC)C(=O)[C@H]1C[C@H](CC(=O)NC(C)(C)C)C(=O)N2CCc3c([nH]c4cc(CCC(=O)N(C)C)ccc34)[C@]12C | – | 31 | – | – | – | –
O=C(c1cc(F)c(F)c(F)c1F)N1CCN(C(=O)C2CCCO2)CC1 (configuration not stated) | – | · | – | · | 44 | –
CCc1cc2c(=O)[nH]c(Cc3ccccc3)nc2s1 | – | · | – | – | · | –
Cc1ccc(S(=O)(=O)Nc2ccc3c(c2)C(=O)N([C@H](C)CO)C[C@H](C)[C@@H](CN(C)S(=O)(=O)c2ccc(Cl)cc2)OCCCC[C@H](C)O3)cc1 | · | · | · | – | 31 | ·
COC(=O)Cc1[nH]n(-c2nc3ccccc3s2)c(=O)c1C(C)=Nc1ccc(C)cc1 | – | – | – | · | 2.5 | –
CCOC(=O)/C=C1\SCC(=O)N1CC(=O)NCc1ccc(OC)c(OC)c1 | – | – | – | · | 43 | –
Cc1cc(SCC(=O)OCC(=O)N(C)C2CCS(=O)(=O)C2)c(C)cc1Br (configuration not stated) | – | 19 | – | – | – | –
CO[C@@H]1CN(C)C(=O)c2cc(NC(=O)CC(F)(F)F)ccc2OC[C@H](C)N(CC2CC2)C[C@@H]1C | · | – | · | · | – | ·
CN1CCN(C(=O)[C@@H]2[C@@H](CO)[C@@H]3Cn4c(ccc(-c5cncnc5)c4=O)[C@@H]3N2CC2CCCC2)CC1 | · | – | · | – | – | ·
O=C(O)C[C@H]1C=C[C@@H](NC(=O)c2ccccc2F)[C@H](CO)O1 | · | – | · | – | – | ·
CCN(Cc1ccccc1)C(=O)CSc1ccccc1C(=O)O | – | – | – | · | – | –
COc1ccc(NC(=O)CNC(=O)Cn2c(C)cc3ccccc3c2=O)c(OC)c1 | – | – | – | · | 43.2 | –
O=C(CNc1ccc2ccccc2c1)N/N=C/c1ccc(OC(=O)/C=C/c2ccco2)cc1 | – | – | – | · | 43.8 | –
